Compound activity from PubChem BioAssay.
A selection: hits, their analogues and other compounds. The true share with any hit is near 4%.
TROY signal inh – TROY signaling inhibition; Q293 LMP1-TROYcd NF-kB luciferase reporter, 4 h; inhibition, % at 10 µM; actives 0.98% (n = 360,000);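 active means compounds whose plate-normalised and pattern-corrected inhibition of the luciferase reporter signal at the single screening dose is 50% or more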
HIF-2a block – blocks HIF-2a reporter activity. inhibition, % at 18.8 µM. 786-0 RCC cells HIF-2a reporter, luciferase luminescence, overnight. AID 624352. actives 0.72% (n = 360,000);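 active means inhibition of the luminescence signal of 40% or more relative to plate controls, in a single-dose primary screen at 18.75 µM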
TWEAK-Fn14 inh – inhibitors of TWEAK-Fn14 interaction signaling | inhibition, % at 10 µM | AID 1159606 | TWEAK-stimulated Fn14 reporter cells, luciferase luminescence, 8 h | actives 2% (n = 360,000); in the data active means inhibition above about 50%
KKLEB cytotox – counter-screen for CF NF-kB inhibitors: cytotoxicity. KKLEB CF airway cells viability, ATPlite luminescence, overnight; stronger effect = lower value; cells stimulated with P. aeruginosa culture filtrate. activity change (cytotoxicity), % at 5 µM. actives 0.36% (n = 360,000);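 active means corrected activity change at or below -50% at 5 µM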
CF NFkB inh – blocks PAF-induced NF-kB reporter in cystic fibrosis cells; actives 0.86% (n = 360,000); KKLEB NF-kB-GFP reporter, GFP fluorescence overnight; inhibition, % at 5 µM;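 active means at least 50% inhibition at 5 µM, scaled per plate between neutral and stimulator controls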;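 further: PAF is a Pseudomonas aeruginosa culture filtrate used as stimulus; plate controls were PAF-stimulated DMSO wells for no effect and unstimulated DMSO wells for full effect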
Peg3 prom inh – Peg3 promoter activity inhibition | actives 1.7% (n = 360,000) | inhibition, % at 20 µM | HeLa PEG-Prom luciferase reporter, luminescence, overnight;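 active means inhibition of at least 50% at 20 µM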
The depositor's hits bear a star; nt = no result shown.

SMILES	TROY signal inh	HIF-2a block	TWEAK-Fn14 inh	KKLEB cytotox	CF NFkB inh	Peg3 prom inh
COc1ccc(C(=O)NCCNc2nc3cc(C)cc(C)c3cc2C#N)cc1	nt	-12	nt	nt	nt	nt
NC(=O)c1cccc(-c2cnc(N)c(C(=O)c3cccnc3)n2)c1	51*	38	84*	6	52*	62*
CCN1/C(=C/c2cc[n+](C)cc2)C=Cc2cc(C)ccc21	15	6	40	1	-46	61*
N=c1oc2ccccc2cc1C(=O)NC1CCCCCC1	20	-247	36	-5	-22	-180
Cc1ccc(-c2nnn(CC(=O)Nc3ccc(S(=O)(=O)N4CCC(C)CC4)cc3)n2)cc1	5	2	-8	-8	-6	63*
CCOc1ccc(C(=O)NCCc2ccccc2)cc1	52*	-17	77*	-3	2	-63
COc1ccc(C(CCNCc2ccc(F)cc2)c2ccc(F)cc2)cc1 (stereo not drawn)	11	-4	-19	-19	17	80*
Cc1ccc(Nc2nc(NCc3ccco3)c3ccccc3n2)cc1	70*	-130	85*	-40	32	106*
CCCCN(CCCC)C(=S)N/N=C/c1c(C)[nH]n(-c2ccccc2)c1=O	-8	1	-2	-7	-15	72*
O=C1NC(Cc2ccc(O)cc2)c2nc3cc(F)c(F)cc3c(=O)n2-c2cc3ccccc3cc21 (stereo not drawn)	23	-3	37	2	-6	47
NS(=O)(=O)c1ccc(CCNC(=O)CCCn2ncn3c(cc4occc43)c2=O)cc1	-1	1	-19	9	4	1
Cc1cn([C@H]2C[C@H](O)[C@@H](CNCc3ccc4ncccc4c3)O2)c(=O)[nH]c1=O	-12	7	-2	-8	17	5
CC(C)CCNC(=O)C(=O)Nc1cc2c3c(c1)CC(=O)N3CCC2	-7	-32	-13	-10	2	-1
COCCn1c(-c2ccc(Br)cc2)csc1=Nc1cccnc1	1	-1	0	-28	-8	4
CCOC(=O)c1c(C)n(C)c2ccc(OCC(O)CNC(CC)CO)cc12 (stereo not drawn)	-6	4	-27	-4	3	2
COc1cccc(NC(=O)C2CCN(c3cnccn3)CC2)c1	-2	5	98*	1	4	0
N#CCCCC#Cc1ccc2c(c1)COc1c3ccccc3nn1-2	81*	-19	93*	-50	-27	-40
CN1CCN(c2ccccc2NC(=O)c2ccc(N3CCCC3)c([N+](=O)[O-])c2)CC1	-6	-11	-14	6	-5	24
Cc1c(N=Cc2nc3ccccc3n2C)c(=O)n(-c2ccccc2)n1C	64*	-10	62*	1	10	-65
CC(C)C(=NO)c1ccccc1	-14	14	3	-1	-2	7
O=C1CCc2cc(S(=O)(=O)NC(Cc3ccccc3)C(=O)NC3CCCC3)ccc2N1 (stereo not drawn)	6	2	5	-5	14	7
COc1ccc(C(=O)N=C2CCC(C#N)=C3c4cc(OC)c(OC)cc4CCN23)cc1	6	17	-23	-10	21	51*
CN(C)c1ccc(/C=N/Nc2nc3ccccc3o2)cc1	53*	-71	81*	-13	1	-75
Clc1ccc(Nc2ncnc3ccc(Br)cc23)cc1	35	1	74*	-10	73*	16
CCn1nnnc1SCC(=O)Nc1nnc(C(C)C)s1	-5	-2	-4	-3	-2	0
COCCn1c(SCC(=O)Nc2sccc2C(N)=O)nc2cc(Cl)ccc2c1=O	36	14	45	2	-8	52*
CC(C)(C)OC(=O)[C@H](Cc1ccccc1)NC(=O)c1nc[nH]c1C(=O)NCCCCCN	-12	-15	-7	-10	-9	10
CCOC(=O)c1c(C)[nH]c(C(=O)OCCOc2ccccc2C)c1C	55*	-228	27	-25	13	-204
O=C(Nc1ccccc1-c1ccccc1)c1ccc(Cl)c([N+](=O)[O-])c1	-6	25	-21	0	-10	94*
CCCC1O[C@@H]2CC3C4CCC5=CC(=O)C=C[C@]5(C)C4C(OC(C)=O)C[C@]3(C)[C@]2(C(=O)COC(C)=O)O1 (stereo partly drawn)	-1	18	-10	12	24	25
